# In PubChem BioAssay AID1220 (Sanford-Burnham Center for Chemical Genomics, 2008):
# Out of some 190,000 compounds screened, about 1,300 (0.68%) were called active. This excerpt belongs to a sample that is enriched for actives. Unmarked numbers belong to inactive results. Cut-off read from the data, not from the text of the source: active = inhibition above about 50%; inactive = the rest.
# Target: Mannose-6-phosphate isomerase (Homo sapiens) (UniProt P34949)
# Assay: MPI inhibition at elevated mannose 6-phosphate – biochemical, fluorescence intensity, high mannose 6-phosphate, primary screen (AID 1220)
# Settings: recombinant PMI enzyme, coupled fluorescence intensity; at 20 µM; stronger effect = higher value
# Chain of Mannose-6-phosphate isomerase (Homo sapiens) (P34949 whole entry, looked up): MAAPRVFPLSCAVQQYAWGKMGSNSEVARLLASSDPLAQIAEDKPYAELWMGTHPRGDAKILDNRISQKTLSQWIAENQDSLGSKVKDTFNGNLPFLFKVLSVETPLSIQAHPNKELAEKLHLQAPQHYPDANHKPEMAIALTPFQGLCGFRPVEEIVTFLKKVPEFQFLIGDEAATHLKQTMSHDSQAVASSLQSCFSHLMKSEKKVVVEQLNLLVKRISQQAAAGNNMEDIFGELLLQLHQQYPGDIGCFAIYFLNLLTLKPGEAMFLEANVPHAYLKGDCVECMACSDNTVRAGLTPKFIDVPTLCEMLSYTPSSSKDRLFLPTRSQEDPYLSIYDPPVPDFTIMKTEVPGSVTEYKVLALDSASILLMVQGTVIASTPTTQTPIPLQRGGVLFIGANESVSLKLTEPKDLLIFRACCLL
row,Compound,inhibition
1,COc1cccc(CN(C)C(=O)c2cccnc2SC)c1OC,-6.5%
2,Cc1sc2ncnc(NCC(C)(C)N3CCOCC3)c2c1C,-3.6%
3,Cc1cccc(NCC(=O)c2c(N)n(C)c(=O)n(C)c2=O)c1C,59% (active)
4,COc1ccc(C2=COc3ccccc3C(=O)N2)cc1,-6.2%
5,CCOCCCNc1ncc2c(n1)CC(c1ccc(C)cc1)CC2=O (configuration not stated),9.4%
6,COC(=O)c1ccccc1OCCOCCOc1cccc2ccc(C)nc12,45%
7,CC1CCCN(C(=S)SCC(=O)O)C1 (configuration not stated),0.2%
8,CCC(CC)c1nnc(NC(=O)c2c(C)nn(Cc3ccccc3Cl)c2C)s1,3%
9,Cc1ccc(-n2nc(C(=O)O)c3ccccc3c2=O)cc1C,-1.7%
10,O=[N+]([O-])c1ccccc1Nc1ccccc1,-3.7%
11,CC(C)C(OC(=O)c1cccs1)C(=O)NCc1ccco1 (configuration not stated),1.8%
12,COc1ccc(S(=O)(=O)CCC(=O)N2CCN(c3ccc(F)cc3)CC2)cc1,-1.5%
13,CCN1CCN(c2cc(C)c3cc(NC(=S)N4CCN(c5ccccc5)CC4)ccc3n2)CC1,28.1%
14,CCOc1ccc(N=C2Sc3nc4ccc(C)cc4cc3CN2CCOC)cc1,9.3%
15,COc1cc(OC)c(C2C(C#N)=C(N)Oc3cc(C)n(CCCN4CCOCC4)c(=O)c32)cc1OC (configuration not stated),61.6% (active)
16,COc1cc(OCC(N)=O)cc(OC)c1OC,7.1%
17,CCOC(=O)c1c(NC(=O)c2c(C(=O)O)cccc2[N+](=O)[O-])sc(C)c1C,8.7%
18,Cc1nn(-c2ccccc2)c(Cl)c1C1C(C#N)=C(N)Oc2c1c(C)nn2-c1ccccc1 (configuration not stated),9%
19,Cc1ccc2nc(C)c(C)nc2c1N,23.4%
20,Nc1c(N2CCCC2)cc(Cl)c2nonc12,55.1% (active)
21,CNCC(O)COc1cccc(OC)c1 (configuration not stated),9.8%
22,CN1C(=O)/C(=C\C=C2/CCCN2C)N(C)C1=S,30.5%
23,Cc1cccc(OCC(=O)OCC(=O)c2c(N)n(C)c(=O)n(C)c2=O)c1C,3.8%
24,CCCN1CCN(CCCNC(=O)CCn2nc(-c3ccccc3)ccc2=O)CC1,-12.2%
25,O=C(CSc1nnc(SCc2cccc3ccccc23)s1)Nc1ccc(C(=O)O)cc1,10.4%

row,Compound,inhibition
1,Cc1cc(Nc2ccccc2)nc(N2CCOCC2)n1,-4.3%
2,Cc1cc(C)c(S(=O)(=O)n2cnc3ccccc32)c(C)c1,-6%
3,C=CCn1c(COc2ccccc2F)nnc1SCCN1C(=O)c2ccccc2C1=O,10.7%
4,CCCCn1c(NC(=O)CC)c(C#N)c2nc3ccccc3nc21,13%
5,C#CCNC(=O)C1=C[C@H](c2csc3ccccc23)C[C@H](OCCCCO)O1,30.3%
6,CC(C)c1ccc(OCC(=O)NCCO)cc1,55.1% (active)
7,Cn1cccc1C(=O)C(=O)Nc1ccccc1,-5.5%
8,Cc1ccc(N=Cc2cc(Cl)cc(Cl)c2O)nc1,58.6% (active)
9,CCCC(=O)NC(c1ccc(OC)c(OC)c1)c1cc(Cl)c2cccnc2c1O (configuration not stated),48.4%
10,CN(C)c1ccc(/C(=N\O)c2ccccc2)cc1,5.9%
11,Cc1ccc(C)c(C(=O)COc2ccc(C)nc2[N+](=O)[O-])c1,18.4%
12,O=C(/C=C/c1ccc(Br)o1)NCCCN1CCOCC1,-2.7%
13,Cc1cc(NC(=O)c2sc(Nc3ccc(F)c(Cl)c3)nc2N)no1,-10.8%
14,O=C(O)CCCNc1cc(N2CCC3(CC2)OCCO3)c2noc3c2c1C(=O)c1ccccc1-3,54.1% (active)
15,O=S(=O)(Nc1cccc2[nH]ncc12)c1cccs1,5.1%
16,O=C(COc1ncnc2cc([N+](=O)[O-])ccc12)N(CCc1ccccc1)Cc1ccccc1,16.7%
17,NC(=O)CSc1nc2ccccc2nc1SCC(N)=O,-6.6%
18,CC(=O)c1cc2c(C)cc(=O)oc2cc1O,11.3%
19,Cc1ccc(N=Cc2cc(Br)cc(Cl)c2O)cc1,50.8% (active)
20,CNC(=O)NC(=O)C(C)OC(=O)CCCSc1nc2ccccc2s1 (configuration not stated),4.7%
21,COc1ccc(C2SCC(=O)N2c2c(C)n(C)n(-c3ccccc3)c2=O)cc1OC (configuration not stated),-1.7%
22,NNC(=O)c1cc2c(s1)CCCCCC2,-2.3%
23,O=S1(=O)Nc2c(ccc3cccnc23)-c2ccccc21,69.5% (active)
24,CCn1cc(S(=O)(=O)CC(=O)Nc2ccc(C)cc2)c2ccccc21,-0.5%
25,CCN(CC)C(=O)NC1CC2CCCC(C1)N2Cc1ccccc1 (configuration not stated),-8.6%

row,Compound,inhibition
1,Clc1ccc(CSc2ncnc3nc[nH]c23)cc1,3.6%
2,O=C1CC(=O)N(CCc2ccccc2)C(=O)N1CCc1ccccc1,7.8%
3,NC(=O)C1=C[C@H](c2ccc3c(c2)OCO3)C[C@H](OCc2ccc(CO)cc2)O1,59.9% (active)
4,COc1ccccc1/C=C/C1=NC(=C\C=C/c2ccccc2)/C(=O)O1,0.5%
5,COC(=O)C1=C(C)N(Cc2ccc(C)cc2)C(=O)/C1=C\c1ccc(O)c(OC)c1,58.7% (active)
6,COC(=O)c1ccc(CC(=O)c2c(C)cc(O)cc2O)o1,50.8% (active)
7,CC(C)c1ccc(S(=O)(=O)/N=C2/C=CC(=O)c3ccccc32)cc1,44.1%
8,COc1cccc(NC(=O)CSCC(=O)O)c1,8.3%
9,Cc1ccc2nc(N3CCCCC3)c(C=O)c(=O)n2c1,-6.8%
10,CCC(=O)Nc1cc2[nH]c(=O)cc(C)c2cc1C,54.6% (active)
11,CC1CC(C)CN(CC(=O)NC(c2ccccc2)c2ccccc2)C1 (configuration not stated),-6.3%
12,O=C(O)c1ccccc1C(=O)Nc1ccc(Br)c2cccnc12,53.1% (active)
13,CN(Cc1cccnc1)C(=O)CC1C(=O)NCCN1Cc1ccc(-c2ccccc2)cc1 (configuration not stated),8.9%
14,O=C(N/N=C/C=C\c1ccccc1[N+](=O)[O-])c1ccccn1,13.1%
15,CSc1ccc(/C=N/NC(=O)CN2CCN(Cc3ccccc3Cl)CC2)cc1,0.4%
16,CCOc1ccccc1N1CCN(CC(=O)Nc2nnc(CC)s2)CC1,-13%
17,COc1ccc(/C=N/NC(=O)c2ccncc2)cc1[N+](=O)[O-],-13.2%
18,CC(C)(C)c1cc2cccnc2n1Cc1cccc(Cl)c1,1.9%
19,CCOc1ccc(NC(=O)C2CC(C)=C(C)CC2C(=O)O)cc1 (configuration not stated),0.7%
20,COCCn1c(Br)nc2c1c(=O)n(C)c(=O)n2C,0.3%
21,C#CCNC(=O)C1=C[C@@H](c2ccccc2)C[C@@H](OCc2ccc(CO)cc2)O1,28.3%
22,CCc1c(C(=O)Nc2ccc(OC)c(Cl)c2)[nH]c(C)c1C(C)=O,-0.2%
23,CCN(CC)P(=O)(Nc1ccccc1Br)c1ccc(N(C)C)cc1NC(=O)c1ccco1 (configuration not stated),16.4%
24,CCc1ccc(Oc2cc(C)nc(N)n2)cc1,-0.3%
25,S=C(c1ccc2c(c1)OCO2)N1CCCC1,7.1%

row,Compound,inhibition
1,Cc1cc(CNC(=O)COc2ccccc2F)c2ccccc2n1,-0.4%
2,Cc1ccc(C)c(NC(=S)/C(=C(\[O-])c2ccc(Cl)s2)[n+]2ccccc2)c1,26.5%
3,O=S(=O)(/N=C(/c1ccccc1)N1CCCCC1)c1ccccc1,7.7%
4,COc1cc(NC(C)CCCN)c2ncccc2c1Oc1ccccc1 (configuration not stated),56.6% (active)
5,CCn1cc([N+](=O)[O-])c(C(=O)NCc2ccc(Cl)cc2)n1,-5%
6,Cc1ccc(S(=O)(=O)N2CCN(Cc3nc4ccccc4[nH]3)CC2)cc1C,-2.8%
7,CC1CCC(C(C)C)C(OC(=O)COC(=O)c2ccc(N)cc2)C1 (configuration not stated),16.2%
8,O=C(c1cc(F)c(F)cc1Cl)N1CCN(c2ccc([N+](=O)[O-])c3ncccc23)CC1,46.1%
9,COc1ccccc1CN1CCCCC1C(=O)O (configuration not stated),-6.1%
10,O=C(CN1CCN(c2ccc(O)cc2)CC1)Nc1cc(S(=O)(=O)N2CCCC2)ccc1Cl,45.4%
11,Cc1ccc(CC2CC(=O)N(c3ccncc3)C2=O)cc1 (configuration not stated),1.2%
12,CCOC(=O)c1c(-c2ccccc2)[nH]c2ccc(O)cc12,5.9%
13,CN(C)c1cc2c(c(N(C)C)c1)C(=O)c1ccccc1C2=O,50.3% (active)
14,Cc1cccc(NC(c2ccc(O)cc2)c2ccc3ccc(C)nc3c2O)n1 (configuration not stated),8.7%
15,O=C(CCc1ccc(S(=O)(=O)NCCc2ccccc2)cc1)Nc1ccc2c(c1)OCCO2,-3.2%
16,CC(=O)N1C(C)(C)CC(=NOS(=O)(=O)c2ccccc2)CC1(C)C,-21.1%
17,CCN1CCc2c(C#N)c(NCc3ccccc3)nc(N(CC)CC)c2C1,0.8%
18,Cc1cccc(N2C(=O)CC(N3CCOCC3)C2=O)c1 (configuration not stated),-1.5%
19,Nc1cc(OCC(F)(F)F)cc(OCC(F)(F)F)c1,56.9% (active)
20,COC(=O)/C=c1/s/c(=C(\C#N)C(=O)NCc2ccco2)n(-c2ccccc2)c1=O,-5.5%
21,COc1cccc(C2=Nc3cccc4cccc(c34)N2)c1,-64.5%
22,c1ccc(N2CCN(c3nc4ccccc4n4cnnc34)CC2)cc1,10%
